Columns and labels:
[1] = target: Dual specificity protein kinase CLK3 (Homo sapiens) (UniProt P49761); conditions: at 1 µM;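 also: each value is the mean inhibition of CLK3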
[2] = target: Dual specificity tyrosine-phosphorylation-regulated kinase 1A (Homo sapiens) (UniProt Q13627); conditions: at 0.1 µM
[3] = target: Dual specificity tyrosine-phosphorylation-regulated kinase 1A (Homo sapiens) (UniProt Q13627); conditions: at 1 µM
[4] = target: Dual specificity tyrosine-phosphorylation-regulated kinase 1B (Homo sapiens) (UniProt Q9Y463); conditions: at 0.1 µM
Dual specificity tyrosine-phosphorylation-regulated kinase 1B (Homo sapiens), sequence (Q9Y463 whole entry, looked up): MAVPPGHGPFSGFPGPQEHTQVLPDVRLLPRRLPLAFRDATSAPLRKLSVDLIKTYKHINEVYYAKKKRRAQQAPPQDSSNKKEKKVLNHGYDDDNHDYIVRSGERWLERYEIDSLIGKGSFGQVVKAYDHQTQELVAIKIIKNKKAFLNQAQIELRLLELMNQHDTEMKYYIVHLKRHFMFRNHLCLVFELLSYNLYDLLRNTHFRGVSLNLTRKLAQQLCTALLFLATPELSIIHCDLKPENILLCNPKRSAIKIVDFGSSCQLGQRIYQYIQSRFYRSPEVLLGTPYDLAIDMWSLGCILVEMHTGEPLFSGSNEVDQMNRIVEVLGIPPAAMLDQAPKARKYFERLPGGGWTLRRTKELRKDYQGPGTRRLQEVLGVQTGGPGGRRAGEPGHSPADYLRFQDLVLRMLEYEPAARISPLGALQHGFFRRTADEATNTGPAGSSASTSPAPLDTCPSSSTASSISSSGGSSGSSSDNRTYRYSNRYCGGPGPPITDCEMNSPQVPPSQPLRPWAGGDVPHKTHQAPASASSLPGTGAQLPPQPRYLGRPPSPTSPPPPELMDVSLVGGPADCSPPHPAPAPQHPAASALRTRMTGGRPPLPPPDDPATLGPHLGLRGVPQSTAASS

[5] = target: Dual specificity tyrosine-phosphorylation-regulated kinase 1B (Homo sapiens) (UniProt Q9Y463); conditions: at 1 µM
[6] = target: T1, Dual specificity tyrosine-phosphorylation-regulated kinase 2 (Homo sapiens) (UniProt Q92630); conditions: at 0.1 µM
T1 sequence (whole entry): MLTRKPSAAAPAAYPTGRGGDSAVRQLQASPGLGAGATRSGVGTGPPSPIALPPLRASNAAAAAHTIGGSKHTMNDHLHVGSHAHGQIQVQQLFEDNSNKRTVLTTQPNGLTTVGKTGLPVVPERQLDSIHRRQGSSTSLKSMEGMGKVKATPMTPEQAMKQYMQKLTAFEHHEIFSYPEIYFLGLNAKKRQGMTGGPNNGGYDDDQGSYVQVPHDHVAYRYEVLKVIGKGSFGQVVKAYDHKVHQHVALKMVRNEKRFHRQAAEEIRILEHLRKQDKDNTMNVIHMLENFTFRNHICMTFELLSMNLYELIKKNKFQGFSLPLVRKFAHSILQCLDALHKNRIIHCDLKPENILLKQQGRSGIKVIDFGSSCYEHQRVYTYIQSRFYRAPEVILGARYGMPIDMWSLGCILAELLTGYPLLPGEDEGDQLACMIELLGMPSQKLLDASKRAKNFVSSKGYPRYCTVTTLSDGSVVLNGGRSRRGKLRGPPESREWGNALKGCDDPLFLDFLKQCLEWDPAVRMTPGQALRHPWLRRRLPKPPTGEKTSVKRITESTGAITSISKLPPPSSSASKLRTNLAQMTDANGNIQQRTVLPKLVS

[7] = target: T1, Dual specificity tyrosine-phosphorylation-regulated kinase 2 (Homo sapiens); conditions: at 1 µM
[8] = target: Glycogen synthase kinase-3 alpha (Homo sapiens) (UniProt P49840); conditions: at 0.1 µM
Glycogen synthase kinase-3 alpha (Homo sapiens), sequence (P49840 2-483 limits assumed): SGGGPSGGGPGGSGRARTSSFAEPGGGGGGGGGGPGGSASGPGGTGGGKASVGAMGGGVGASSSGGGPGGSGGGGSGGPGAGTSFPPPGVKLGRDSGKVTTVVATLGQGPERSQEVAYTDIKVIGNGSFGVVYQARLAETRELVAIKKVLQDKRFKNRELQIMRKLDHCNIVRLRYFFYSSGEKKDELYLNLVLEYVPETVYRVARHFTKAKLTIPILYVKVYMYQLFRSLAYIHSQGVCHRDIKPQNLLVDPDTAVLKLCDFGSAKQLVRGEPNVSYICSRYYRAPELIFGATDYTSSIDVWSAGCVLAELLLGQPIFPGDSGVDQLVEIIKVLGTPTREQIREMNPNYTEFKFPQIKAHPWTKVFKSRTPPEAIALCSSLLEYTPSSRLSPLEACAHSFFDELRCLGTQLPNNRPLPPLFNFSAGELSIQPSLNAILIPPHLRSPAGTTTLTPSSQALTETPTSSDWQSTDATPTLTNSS

[9] = target: Glycogen synthase kinase-3 alpha (Homo sapiens) (UniProt P49840); conditions: at 1 µM
[10] = target: Glycogen synthase kinase-3 beta (Homo sapiens) (UniProt P49841); conditions: at 0.1 µM
Glycogen synthase kinase-3 beta (Homo sapiens), sequence (P49841 whole entry, looked up): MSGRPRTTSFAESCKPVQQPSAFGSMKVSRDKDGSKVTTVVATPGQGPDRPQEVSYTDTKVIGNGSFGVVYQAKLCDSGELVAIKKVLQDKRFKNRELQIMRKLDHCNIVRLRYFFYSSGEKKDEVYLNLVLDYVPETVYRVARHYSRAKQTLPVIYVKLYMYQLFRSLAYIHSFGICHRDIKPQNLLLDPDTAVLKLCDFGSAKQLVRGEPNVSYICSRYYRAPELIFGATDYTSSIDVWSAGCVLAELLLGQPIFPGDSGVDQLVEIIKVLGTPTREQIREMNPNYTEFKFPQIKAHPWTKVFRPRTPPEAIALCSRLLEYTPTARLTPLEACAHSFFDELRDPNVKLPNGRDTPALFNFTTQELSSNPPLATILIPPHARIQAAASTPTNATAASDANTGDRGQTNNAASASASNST

[11] = target: Glycogen synthase kinase-3 beta (Homo sapiens) (UniProt P49841); conditions: at 1 µM
[12] = target: Homeodomain-interacting protein kinase 1 (Homo sapiens) (UniProt Q86Z02); conditions: at 0.1 µM
Homeodomain-interacting protein kinase 1 (Homo sapiens), sequence (Q86Z02 whole entry, looked up): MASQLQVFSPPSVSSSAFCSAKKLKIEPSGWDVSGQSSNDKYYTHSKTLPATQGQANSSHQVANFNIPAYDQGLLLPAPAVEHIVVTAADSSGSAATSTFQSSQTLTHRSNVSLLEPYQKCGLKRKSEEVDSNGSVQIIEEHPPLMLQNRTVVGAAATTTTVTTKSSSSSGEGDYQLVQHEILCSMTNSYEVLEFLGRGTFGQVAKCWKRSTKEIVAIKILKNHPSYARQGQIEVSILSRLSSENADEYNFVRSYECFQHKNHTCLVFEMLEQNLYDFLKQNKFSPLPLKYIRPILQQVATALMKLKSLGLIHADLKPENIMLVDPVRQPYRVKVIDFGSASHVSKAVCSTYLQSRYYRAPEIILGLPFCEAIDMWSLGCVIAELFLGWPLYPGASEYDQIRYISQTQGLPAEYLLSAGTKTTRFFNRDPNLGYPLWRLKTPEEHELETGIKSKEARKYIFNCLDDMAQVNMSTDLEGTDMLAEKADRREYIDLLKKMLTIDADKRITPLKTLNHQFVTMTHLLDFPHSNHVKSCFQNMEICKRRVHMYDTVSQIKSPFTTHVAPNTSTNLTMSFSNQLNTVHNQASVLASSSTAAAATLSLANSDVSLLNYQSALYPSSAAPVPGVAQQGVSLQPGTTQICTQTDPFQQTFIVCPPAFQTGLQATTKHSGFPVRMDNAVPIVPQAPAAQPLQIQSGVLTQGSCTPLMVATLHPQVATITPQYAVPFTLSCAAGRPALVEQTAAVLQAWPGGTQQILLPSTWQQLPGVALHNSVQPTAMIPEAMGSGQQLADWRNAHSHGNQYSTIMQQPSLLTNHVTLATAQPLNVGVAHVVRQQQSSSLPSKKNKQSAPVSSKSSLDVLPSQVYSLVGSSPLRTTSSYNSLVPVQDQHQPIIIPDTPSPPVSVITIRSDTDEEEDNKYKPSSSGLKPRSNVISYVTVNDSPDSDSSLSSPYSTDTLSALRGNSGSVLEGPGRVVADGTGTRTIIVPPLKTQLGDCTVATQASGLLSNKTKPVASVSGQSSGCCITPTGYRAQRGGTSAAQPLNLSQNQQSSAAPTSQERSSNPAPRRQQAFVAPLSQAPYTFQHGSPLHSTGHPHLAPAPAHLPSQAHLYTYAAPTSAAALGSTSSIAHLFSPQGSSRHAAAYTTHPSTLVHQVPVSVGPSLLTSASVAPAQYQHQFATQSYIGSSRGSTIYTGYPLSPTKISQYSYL

[13] = target: Homeodomain-interacting protein kinase 1 (Homo sapiens) (UniProt Q86Z02); conditions: at 1 µM
[14] = target: T2, Homeodomain-interacting protein kinase 4 (Homo sapiens) (UniProt Q8NE63); conditions: at 0.1 µM
T2 sequence (whole entry): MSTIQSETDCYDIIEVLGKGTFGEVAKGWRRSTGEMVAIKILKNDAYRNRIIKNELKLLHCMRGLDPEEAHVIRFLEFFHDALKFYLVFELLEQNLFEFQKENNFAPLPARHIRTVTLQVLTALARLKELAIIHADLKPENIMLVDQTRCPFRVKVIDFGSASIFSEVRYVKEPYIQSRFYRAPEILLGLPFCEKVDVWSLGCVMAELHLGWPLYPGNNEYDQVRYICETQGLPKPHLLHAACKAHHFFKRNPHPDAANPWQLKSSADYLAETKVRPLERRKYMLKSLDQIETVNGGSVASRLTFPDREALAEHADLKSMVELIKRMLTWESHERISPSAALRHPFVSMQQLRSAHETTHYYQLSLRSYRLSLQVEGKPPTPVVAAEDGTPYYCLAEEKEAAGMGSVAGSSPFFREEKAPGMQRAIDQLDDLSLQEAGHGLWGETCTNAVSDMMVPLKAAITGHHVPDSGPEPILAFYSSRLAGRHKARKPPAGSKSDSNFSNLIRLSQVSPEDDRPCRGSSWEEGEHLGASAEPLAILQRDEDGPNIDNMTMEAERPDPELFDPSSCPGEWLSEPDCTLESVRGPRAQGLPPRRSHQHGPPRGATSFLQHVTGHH

[15] = target: T2, Homeodomain-interacting protein kinase 4 (Homo sapiens); conditions: at 1 µM
[16] = target: Mitogen-activated protein kinase 9 (Homo sapiens) (UniProt P45984); conditions: at 0.1 µM
Mitogen-activated protein kinase 9 (Homo sapiens), sequence (P45984 whole entry, looked up): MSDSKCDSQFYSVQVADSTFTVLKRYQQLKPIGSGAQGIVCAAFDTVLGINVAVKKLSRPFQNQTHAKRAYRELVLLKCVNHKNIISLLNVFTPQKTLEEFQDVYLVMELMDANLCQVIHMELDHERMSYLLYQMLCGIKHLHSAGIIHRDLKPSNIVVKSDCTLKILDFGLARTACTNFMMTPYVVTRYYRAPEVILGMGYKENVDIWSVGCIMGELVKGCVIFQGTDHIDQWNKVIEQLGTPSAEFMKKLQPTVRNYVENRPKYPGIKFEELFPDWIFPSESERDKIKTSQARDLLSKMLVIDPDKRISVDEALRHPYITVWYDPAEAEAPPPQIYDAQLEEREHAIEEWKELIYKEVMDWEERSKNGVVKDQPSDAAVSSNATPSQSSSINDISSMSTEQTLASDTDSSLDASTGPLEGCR

[17] = target: Mitogen-activated protein kinase 9 (Homo sapiens) (UniProt P45984); conditions: at 1 µM
[18] = target: Mitogen-activated protein kinase 1 (Homo sapiens) (UniProt P28482); conditions: at 0.1 µM
Mitogen-activated protein kinase 1 (Homo sapiens), sequence (P28482 whole entry): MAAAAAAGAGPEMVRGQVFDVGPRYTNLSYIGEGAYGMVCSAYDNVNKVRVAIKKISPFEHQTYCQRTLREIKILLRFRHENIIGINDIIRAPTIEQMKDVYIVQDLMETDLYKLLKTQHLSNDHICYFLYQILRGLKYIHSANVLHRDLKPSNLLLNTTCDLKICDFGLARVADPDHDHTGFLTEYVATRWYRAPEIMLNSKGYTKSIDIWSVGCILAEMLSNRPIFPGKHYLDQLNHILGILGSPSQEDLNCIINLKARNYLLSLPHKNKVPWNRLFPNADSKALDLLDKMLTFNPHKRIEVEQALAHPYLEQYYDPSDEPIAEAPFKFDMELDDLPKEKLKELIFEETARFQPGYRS

[19] = target: Mitogen-activated protein kinase 1 (Homo sapiens) (UniProt P28482); conditions: at 1 µM
[20] = target: Mitogen-activated protein kinase 3 (Homo sapiens) (UniProt P27361); conditions: at 0.1 µM;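 also: each value is a mean inhibition figure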
Mitogen-activated protein kinase 3 (Homo sapiens), sequence (P27361 whole entry): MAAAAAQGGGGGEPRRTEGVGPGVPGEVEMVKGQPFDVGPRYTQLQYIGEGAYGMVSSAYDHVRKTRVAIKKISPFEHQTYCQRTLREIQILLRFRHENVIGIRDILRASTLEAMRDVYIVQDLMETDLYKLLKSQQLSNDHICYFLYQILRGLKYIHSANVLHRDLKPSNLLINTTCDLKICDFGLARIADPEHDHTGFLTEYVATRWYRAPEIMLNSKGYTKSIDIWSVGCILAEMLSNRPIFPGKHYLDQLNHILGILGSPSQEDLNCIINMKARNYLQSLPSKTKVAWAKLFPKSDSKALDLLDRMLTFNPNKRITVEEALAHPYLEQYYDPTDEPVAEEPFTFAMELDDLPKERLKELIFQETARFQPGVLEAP

Dual specificity protein kinase CLK3 (Homo sapiens), sequence (P49761 whole entry, looked up): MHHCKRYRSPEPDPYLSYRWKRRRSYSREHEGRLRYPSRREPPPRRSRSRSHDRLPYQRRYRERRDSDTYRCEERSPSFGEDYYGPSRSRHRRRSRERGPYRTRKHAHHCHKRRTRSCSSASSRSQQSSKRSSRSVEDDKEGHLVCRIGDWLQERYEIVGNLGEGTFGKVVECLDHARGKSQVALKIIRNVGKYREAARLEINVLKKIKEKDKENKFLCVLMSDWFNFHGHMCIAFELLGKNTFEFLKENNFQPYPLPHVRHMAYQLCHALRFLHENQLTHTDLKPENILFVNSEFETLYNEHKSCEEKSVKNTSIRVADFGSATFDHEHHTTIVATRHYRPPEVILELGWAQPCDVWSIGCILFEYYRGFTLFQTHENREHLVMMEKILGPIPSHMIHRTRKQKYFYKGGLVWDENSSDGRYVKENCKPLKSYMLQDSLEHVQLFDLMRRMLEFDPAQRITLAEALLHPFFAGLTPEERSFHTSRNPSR

SMILES | inhibition [1] [%] | inhibition [2] [%] | inhibition [3] [%] | inhibition [4] [%] | inhibition [5] [%] | inhibition [6] [%] | inhibition [7] [%] | inhibition [8] [%] | inhibition [9] [%] | inhibition [10] [%] | inhibition [11] [%] | inhibition [12] [%] | inhibition [13] [%] | inhibition [14] [%] | inhibition [15] [%] | inhibition [16] [%] | inhibition [17] [%] | inhibition [18] [%] | inhibition [19] [%] | inhibition [20] [%]
COc1ccc(-c2cc(-c3c[nH]nc3-c3ccccn3)ccn2)cc1 | 1.7 | 2.83 | 6.71 | -0.15 | 2.54 | 4.14 | 3.1 | 3.67 | 5.27 | 3.56 | 6.22 | 4.42 | 4.88 | 2.68 | -2.34 | 4.47 | 9.74 | 4.07 | 5.26 | 3.56
CCCN1CCC(c2ccc(Nc3nc(Nc4cc(F)ccc4C(N)=O)c4cc[nH]c4n3)c(OC)c2)CC1 | 22 | 63.1 | 81.9 | 65.2 | 81.9 | 10.3 | 49 | 6.12 | 8.5 | 4.67 | 9.55 | 49.2 | 81.5 | 59.6 | 84.6 | 68 | 83.8 | 9.4 | 30.2 | 4.94
c1cc(-c2cnn3nc(N4CCOCC4)ccc23)nc(NC2CC2)n1 | 8.62 | 7.48 | 40.4 | 6.08 | 35.8 | 5.57 | 32.8 | 4.47 | 26.4 | 2.95 | 18.2 | 3.36 | 29 | 4.39 | 20.6 | 5.03 | 26.1 | 1.45 | 7.25 | 4.13
Nc1nc(-c2ccc(F)cc2)c(-c2ccc3ncccc3n2)s1 | 6.28 | 8.98 | 37.4 | 3.54 | 19.8 | 3.22 | 5.03 | 12.1 | 20.8 | 11 | 19.6 | 4.79 | 13.9 | 4.95 | 11 | 6.33 | 25.3 | 4.29 | 5.05 | 3.56
COc1ccc(CNC(=O)c2ccc(-c3cc(-c4nnc(C)o4)ccc3C)cc2)cc1 | 2.16 | 1.08 | 1.05 | 1.53 | 2.22 | 0.27 | 1.42 | 5.61 | 17.9 | 5.31 | 13.6 | 5.43 | 5.55 | 7.2 | 9.71 | -0.3 | 2.51 | 4.56 | -9.41 | 1.8
CCOc1ccc2c(-c3ccnc(Nc4cccc(C(F)(F)F)c4)n3)cnn2n1 | 6.13 | -0.46 | 6.48 | 1.37 | 21 | 1.79 | 0.78 | 12.1 | 46.1 | 5.68 | 33.6 | 21.8 | 70 | 10.3 | 46.2 | 1.84 | 1.35 | 3.23 | 3.31 | 2.89

— ChEMBL document CHEMBL1961873, “Compounds: GSK PKIS; Assays: Nanosyn kinase panel” (2012)
